Read-out in test [1]: Monokine induced gamma interferon (MIG), CXCL9 (gene 4283)
As to the kind of experiment: BSK_SAg_MIG: BioMAP Diversity Plus: SAg Assay for Monokine induced gamma interferon (MIG) Biomarker Activity (AID 2283092). Particulars: primary human HUVEC with PBMC; actives raise or lower the signal. The method in brief:
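Measures CXCL9 protein by ELISA in a human vascular primary-cell co-culture (umbilical vein endothelium with PBMC) 24 h after chemical addition. Activity is scored up or down from the DMSO control.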

A short description of test [2]: BSK_SAg_PBMCCytotoxicity: PBMC Cytotoxicity Assessment in the BioMAP Diversity Plus: SAg Assay (AID 2283093).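 Also: PBMC viability measured as Alamar Blue reduction fluorescence at 546/580 nm; fitted both ways against DMSO so a hit may be loss or gain of signal.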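 As to AC50: PBMC superantigen activated with SEB plus TSST-1 one hour after compound addition.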 As to conditions: primary human HUVEC with PBMC. The method in brief:
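Alamar Blue reduction (6 h, ex/em 546/580 nm) read after 90 h culture of PBMC pre-dosed 1 h then stimulated with SEB plus TSST-1, 20 ng/mL each. Gain or loss of signal fitted relative to DMSO.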

Read-out in test [3]: Interleukin-8 (IL8), CXCL8 (gene 3576)
As to the kind of experiment: BSK_SAg_IL8: BioMAP Diversity Plus: SAg Assay for Interleukin-8 (IL8) Biomarker Activity (AID 2283094). As to conditions: primary human HUVEC with PBMC; actives raise or lower the signal. In a few lines:
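Chemicals were dosed onto a human endothelial–PBMC co-culture, and IL-8 was quantified by ELISA after 24 h. Both increases and decreases were fitted relative to DMSO.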

Test [4] is described as follows: BSK_SAg_Proliferation: Cell Proliferation Assessment in the BioMAP Diversity Plus: SAg Assay (AID 2283095).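 Also: relative cell number as total protein by SRB absorbance in sub-confluent culture.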 As to conditions: primary human HUVEC with PBMC. In a few lines: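 Absorbance of sulforhodamine B at 560 nm reports total protein in a human vascular endothelial/PBMC co-culture after 96 h chemical exposure. Gain or loss of signal is fitted in both directions against DMSO.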

Test [5] can be described thus: BSK_SAg_SRB: Viability Assessment in the BioMAP Diversity Plus: SAg Assay (AID 2283096).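 Also: cells read one day after compound addition; hits may be either gain or loss of signal compared with DMSO.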 As to conditions: primary human HUVEC with PBMC. The method in brief:
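SRB absorbance at 560 nm served as the viability read-out. Cells (HUVEC plus peripheral blood mononuclear cells) were TCA-fixed and stained 24 h post-dosing; activity fitted in both directions against DMSO controls.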

The target in test [6] is human CYP19A1, CYP19A1 (gene 1588) (UniProt P11511). As to the kind of experiment: NVS_ADME_hCYP19A1: NovaScreen (NVS) CYP450-related Enzyme Activity (ADME) Assay for human CYP19A1 (AID 2283098; active = hit-call score of the fitted dose curve at least 0.9, where 1 is the maximum). In a few lines:
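Primary testing was in duplicate at a single 10 uM concentration, with actives followed up in concentration-response series. Fluorescence read-out of recombinant enzyme activity at 0.5 h, cell-free. Acetonitrile was the negative-control baseline.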

The target of test [7] is human CYP1A1, CYP1A1 (gene 1543) (UniProt P04798). In words: NVS_ADME_hCYP1A1: NovaScreen (NVS) CYP450-related Enzyme Activity (ADME) Assay for human CYP1A1 (AID 2283100; active = hit-call score of the fitted dose curve at least 0.9, where 1 is the maximum). In a few lines: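 Inhibition of recombinant CYP1A1 turnover was assessed fluorometrically in a biochemical format 1 h after compound exposure. Testing began at 10 uM in duplicate and progressed to concentration series reaching 20 uM, with on-plate positive and negative controls.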
Chain of human CYP1A1, CYP1A1 (gene 1543) (P04798 whole entry, looked up): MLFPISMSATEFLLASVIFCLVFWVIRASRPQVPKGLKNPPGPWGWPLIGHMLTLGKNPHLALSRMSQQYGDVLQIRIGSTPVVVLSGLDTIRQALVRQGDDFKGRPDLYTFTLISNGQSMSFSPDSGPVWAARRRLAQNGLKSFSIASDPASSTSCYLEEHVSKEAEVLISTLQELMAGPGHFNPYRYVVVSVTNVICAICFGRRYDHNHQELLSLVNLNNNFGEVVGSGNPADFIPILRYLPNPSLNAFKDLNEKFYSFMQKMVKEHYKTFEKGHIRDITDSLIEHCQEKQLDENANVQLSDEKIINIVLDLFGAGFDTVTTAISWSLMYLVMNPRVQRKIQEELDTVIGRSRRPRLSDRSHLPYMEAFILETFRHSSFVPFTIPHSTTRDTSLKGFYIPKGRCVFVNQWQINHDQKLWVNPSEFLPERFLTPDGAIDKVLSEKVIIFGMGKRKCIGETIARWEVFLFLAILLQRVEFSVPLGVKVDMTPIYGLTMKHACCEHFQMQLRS

For test [8], the target named is human CYP2B6, CYP2B6 (gene 1555) (UniProt P20813). As to the kind of experiment: NVS_ADME_hCYP2B6: NovaScreen (NVS) CYP450-related Enzyme Activity (ADME) Assay for human CYP2B6 (AID 2283101; active = hit-call score of the fitted dose curve at least 0.9, where 1 is the maximum). Here is the method: NVS_ADME_hCYP2B6 is a biochemical, single-readout assay that uses extracted gene-proteins in a cell-free assay. Measurements were taken 1 hour after chemical dosing in a 96-well plate.NVS_ADME_hCYP2B6 is one of one assay component(s) measured or calculated from the NVS_ADME_hCYP2B6 assay. It is designed to make measurements of enzyme activity, a form of enzyme reporter, as detected with fluorescence intensity signals by Fluorescence technology.Data from the assay component NVS_ADME_hCYP2B6 was analyzed into 1 assay endpoint. This assay endpoint, NVS_ADME_hCYP2B6, was analyzed in the positive analysis fitting direction relative to Acetonitrile as the negative control and baseline of activity. Using a type of enzyme reporter, loss-of-signal activity can be used to understand changes in the enzymatic activity as they relate to the gene CYP2B6. Furthermore, this assay endpoint can be referred to as a primary readout, because this assay has produced multiple assay endpoints where this one serves a enzymatic activity function. To generalize the intended target to other relatable targets, this assay endpoint is annotated to the cyp intended target family, where the subfamily is xenobiotic metabolism.
Chain of human CYP2B6, CYP2B6 (gene 1555) (P20813 whole entry, looked up): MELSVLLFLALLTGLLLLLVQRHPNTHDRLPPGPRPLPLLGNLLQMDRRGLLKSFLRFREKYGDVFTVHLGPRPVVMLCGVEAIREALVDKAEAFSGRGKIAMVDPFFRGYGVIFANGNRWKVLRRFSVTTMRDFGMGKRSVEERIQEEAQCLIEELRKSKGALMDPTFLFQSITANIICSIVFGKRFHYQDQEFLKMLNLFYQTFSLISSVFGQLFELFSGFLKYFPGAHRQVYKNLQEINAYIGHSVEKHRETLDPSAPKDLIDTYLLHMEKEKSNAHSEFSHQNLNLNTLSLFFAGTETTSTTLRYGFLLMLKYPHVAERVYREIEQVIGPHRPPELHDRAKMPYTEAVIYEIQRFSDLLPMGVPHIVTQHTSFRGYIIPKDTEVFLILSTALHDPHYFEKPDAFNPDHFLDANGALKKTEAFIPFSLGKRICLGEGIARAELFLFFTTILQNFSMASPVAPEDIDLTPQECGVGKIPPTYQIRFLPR
Binding assays used specific radioligands (tritiated, iodinated) with non-radioactive competitive displacement ligands in agonist or antagonist protocols (as indicated) and various reference compounds and inhibitors to titrate specific binding to receptors and transporters. Most enzyme assays (CYPs, kinases, phosphatases, proteases, HDACs) used recombinant protein and specific substrates (fluorescence mostly, some colorimetric and radioactive) and inhibitors, followed by a biochemical separation of substrate and product. All assays for the biochemical HTS were initially run in duplicate at a single concentration (10 uM for CYP450 assays and 25 uM for all others). […] Each assay was run with positive and negative controls, and concurrent controls on every plate. The follow-up (secondary) screen tested active chemical-pairs in concentration series, as well as a few additional assays not tested in the primary screen, some selected negative inactives, and several cases re-run in the concentration series for confirmatory purposes.

Test [9] has as its target human CYP1A2, CYP1A2 (gene 1544) (UniProt P05177). In words: NVS_ADME_hCYP1A2: NovaScreen (NVS) CYP450-related Enzyme Activity (ADME) Assay for human CYP1A2 (AID 2283102; active = hit-call score of the fitted dose curve at least 0.9, where 1 is the maximum;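 also: fluorescence from turnover of a fluorogenic substrate by recombinant insect-cell CYP1A2; potency for inhibition since loss of fluorescence marks reduced CYP1A2 activity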). The method in brief:
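Inhibition scored as decrease in fluorescent product versus acetonitrile negative control. Enzyme: insect-cell recombinant human CYP1A2, substrate-specific, cell-free. Reading at 0.5 h; 10 uM duplicate initial screen with positive and negative controls on every plate.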

Test [10] concerns the target human CYP2A6, CYP2A6 (gene 1548) (UniProt P11509). In words: NVS_ADME_hCYP2A6: NovaScreen (NVS) CYP450-related Enzyme Activity (ADME) Assay for human CYP2A6 (AID 2283099; active = hit-call score of the fitted dose curve at least 0.9, where 1 is the maximum). In a few lines:
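Loss of fluorescence signal relative to acetonitrile vehicle reported CYP2A6 inhibition in a cell-free system using insect-cell-derived enzyme. Readings were taken at 0.5 h; top concentration in follow-up dose series was 20 uM.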

SMILES strings stand for the structures. Results filed as inconclusive are left out. The source holds several records for some structures; these can differ, active in one and inactive in another. Calls of active or inactive are those of the source. The calls were made as follows, unless noted: active = hit-call score of the fitted dose curve at least 0.9, where 1 is the maximum; inactive = score below 0.9.

Chain of human CYP19A1, CYP19A1 (gene 1588) (P11511 whole entry, looked up): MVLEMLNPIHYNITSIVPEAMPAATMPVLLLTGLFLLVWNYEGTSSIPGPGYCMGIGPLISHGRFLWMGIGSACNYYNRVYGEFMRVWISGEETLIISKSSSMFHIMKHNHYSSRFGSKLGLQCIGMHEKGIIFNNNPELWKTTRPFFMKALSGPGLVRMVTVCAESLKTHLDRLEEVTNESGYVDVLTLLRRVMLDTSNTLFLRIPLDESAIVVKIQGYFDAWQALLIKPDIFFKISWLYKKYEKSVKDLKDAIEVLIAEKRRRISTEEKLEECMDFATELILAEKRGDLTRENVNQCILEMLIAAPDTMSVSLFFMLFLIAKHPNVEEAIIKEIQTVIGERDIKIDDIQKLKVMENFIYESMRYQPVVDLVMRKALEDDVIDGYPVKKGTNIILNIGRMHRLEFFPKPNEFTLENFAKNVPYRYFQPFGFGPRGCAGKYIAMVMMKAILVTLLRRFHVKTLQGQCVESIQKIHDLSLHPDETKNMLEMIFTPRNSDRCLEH
Chain of human CYP1A2, CYP1A2 (gene 1544) (P05177 whole entry, looked up): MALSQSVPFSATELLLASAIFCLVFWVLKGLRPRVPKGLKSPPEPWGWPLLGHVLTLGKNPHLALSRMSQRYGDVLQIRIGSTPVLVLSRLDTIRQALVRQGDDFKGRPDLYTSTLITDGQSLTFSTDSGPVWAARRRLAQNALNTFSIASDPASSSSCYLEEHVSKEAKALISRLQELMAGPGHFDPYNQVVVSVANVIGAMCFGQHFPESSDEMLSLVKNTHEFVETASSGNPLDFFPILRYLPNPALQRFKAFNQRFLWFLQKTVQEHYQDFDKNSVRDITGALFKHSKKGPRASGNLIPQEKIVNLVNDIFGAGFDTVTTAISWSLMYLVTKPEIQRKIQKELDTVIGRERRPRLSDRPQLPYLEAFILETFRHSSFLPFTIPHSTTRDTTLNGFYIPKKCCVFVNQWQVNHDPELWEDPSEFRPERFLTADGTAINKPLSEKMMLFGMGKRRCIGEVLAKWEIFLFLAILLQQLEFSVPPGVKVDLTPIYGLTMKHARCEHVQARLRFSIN
Chain of human CYP2A6, CYP2A6 (gene 1548) (P11509 whole entry, looked up): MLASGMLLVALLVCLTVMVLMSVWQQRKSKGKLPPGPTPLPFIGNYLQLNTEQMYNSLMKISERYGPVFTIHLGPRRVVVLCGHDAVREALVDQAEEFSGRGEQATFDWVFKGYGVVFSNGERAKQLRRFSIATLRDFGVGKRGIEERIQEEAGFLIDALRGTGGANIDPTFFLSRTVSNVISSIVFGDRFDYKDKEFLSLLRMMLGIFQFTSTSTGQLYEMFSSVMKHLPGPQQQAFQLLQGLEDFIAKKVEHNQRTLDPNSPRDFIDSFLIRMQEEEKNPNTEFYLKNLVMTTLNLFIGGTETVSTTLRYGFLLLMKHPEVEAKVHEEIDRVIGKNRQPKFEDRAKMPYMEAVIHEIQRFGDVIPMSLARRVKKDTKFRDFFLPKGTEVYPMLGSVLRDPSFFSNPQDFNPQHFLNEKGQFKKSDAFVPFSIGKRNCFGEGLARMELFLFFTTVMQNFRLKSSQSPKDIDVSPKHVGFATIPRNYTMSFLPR

With `Cc1cc(CCN2CCN(c3nsc4ccccc34)CC2)cc2c1NC(=O)CC2(C)C`, the AC50 in test [1] was 17.3 µM (active); in test [2] it was 13 µM (active); in [3], 20 µM (active); in test [4] it was 8.05 µM (active); in [5] it was 33.9 µM (active). Further, the compound was classed as inactive in test [6] and in [7].

Consider `CC#C[C@]1(O)CC[C@H]2[C@@H]3CCC4=CC(=O)CCC4=C3[C@@H](c3ccc(N(C)C)cc3)C[C@@]21C`, for which the AC50 is 35.5 µM (active) in test [1], 36.2 µM (active) in test [4] and 31.7 µM (active) in test [5]. For the same compound, the result in test [2] and in test [3] was inactive.

On to `Nc1cccc2c(N)cccc12`, for which the outcome in test [1], in [3], in test [5] and in test [7] was inactive. Moreover, the AC50 in [2] was 13.7 µM (active); in test [4] it was 17.5 µM (active); in test [8] it was 7.14 µM (active); in [9], 3.06 µM (active).

In the case of `CCC(=C(c1ccc(O)cc1)c1ccc(OCCN(C)C)cc1)c1ccccc1`, the AC50 in test [1] is 13.2 µM (active); in [2], 7.32 µM (active); in test [3], 10.2 µM (active); in test [4], 5.91 µM (active); in test [5] it was 8.31 µM (active).

For `CCCCCCCCCCCCN1CCCC1=O`, the AC50 was 36.8 µM (active) in test [1]; 33 µM (active) in [2]; 20 µM (active) in test [3]; 36.3 µM (active) in test [4]; 30.9 µM (active) in [5].

Regarding `CCC(C)(C)C1CCC(O)CC1` (centres undefined), the outcome in test [1], in test [2], in [3], in [4] and in test [5] was inactive.

`NCC(F)(F)C(F)(F)C(F)(F)C(F)(F)C(F)(F)C(F)(F)C(F)(F)F`: the figures for the AC50 in [2] and in [4] were 47.2 µM (active) and 43.6 µM (active), respectively. For the same compound, the result in test [2], in [3], in test [4] and in test [5] was inactive.

As for `CCOC(=O)CC(O)(CC(=O)OCC)C(=O)OCC`, the outcome in [1], in [2], in test [3], in test [4] and in test [5] was inactive.

With `c1ccc2c(c1)Cc1ccccc1-2`, the result in test [1], in test [2], in test [3], in test [4] and in test [5] was inactive.

For `CCCCCCCCCCCCc1ccccc1S(=O)(=O)O`, the outcome in test [1], in test [2], in [3], in test [4] and in test [5] was inactive.

Regarding `CN1CCN(c2ccccc2/C=C2\SCCN(c3ccc(Cl)c(Cl)c3)C2=O)CC1`, the result in test [1] was inactive. Moreover, the AC50 in test [2] is 14.4 µM (active); in [3] it was 20 µM (active); in test [4], 6.38 µM (active); in test [5], 5.22 µM (active).

Turning to `CCCOC(=O)c1ccc(O)cc1`, the result in test [1], in test [2], in [3], in [4], in test [5] and in test [10] was inactive. Besides, the outcome in test [8] was inactive.

Turning to `COCC(C)OCC(C)O` (centres undefined), the outcome in test [1], in [2], in test [3], in [4], in test [5] and in test [6] was inactive.

Regarding `N#C[C@@H]1CC(F)(F)CN1C(=O)CNC1CC2CCC(C1)N2c1ncccn1` (some centres undefined), the result in test [1] was inactive. Besides, the AC50 is 8.08 µM (active) in test [2], 7.82 µM (active) in [3], 9.88 µM (active) in test [4] and 5.45 µM (active) in test [5].

As for `COCC(C)O` (centres undefined), the outcome in test [1], in test [2], in test [3], in [4] and in [5] was inactive.

By AC50 is commonly meant the concentration giving half of the maximal activity seen.

Source of the values: PubChem BioAssay (EPA / NIEHS).
